Bioassay records (PubChem BioAssay)
D2 ag-1: agonists of human D2 dopamine receptor; P14416; HEK293 T-REx D2 cells, calcium flux agonist mode; activation, % at 2 µM; 340,000 compounds, 0.53% hits; AID 485358;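 active = activation over 3 SD above normal in the single-dose calcium agonist read, cut at about 30% in these data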; also: 0% is about no effect
Target sequence (P14416 whole entry, looked up): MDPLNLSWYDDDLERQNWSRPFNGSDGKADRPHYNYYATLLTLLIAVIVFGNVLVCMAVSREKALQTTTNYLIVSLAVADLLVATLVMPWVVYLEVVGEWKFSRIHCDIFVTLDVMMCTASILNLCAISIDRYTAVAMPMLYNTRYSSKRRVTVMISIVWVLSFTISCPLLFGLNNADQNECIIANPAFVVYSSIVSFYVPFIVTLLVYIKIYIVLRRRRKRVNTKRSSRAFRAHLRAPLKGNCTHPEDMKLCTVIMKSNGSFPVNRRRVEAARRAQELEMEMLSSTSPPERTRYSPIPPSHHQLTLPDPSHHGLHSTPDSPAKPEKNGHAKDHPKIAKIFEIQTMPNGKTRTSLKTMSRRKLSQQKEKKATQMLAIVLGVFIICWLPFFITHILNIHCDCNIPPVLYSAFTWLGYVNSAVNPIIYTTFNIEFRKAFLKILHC
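Agonism is scored from calcium flux in a force-coupled, inducible HEK293 cell line expressing D2, read kinetically for 180 s after compound addition against dopamine controls.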
D2 ag-2: human D2 receptor agonism in beta-arrestin assay; P14416; DiscoveRx PathHunter D2 beta-arrestin, luminescence, 90 min; 100% = 57 uM dopamine signal; activation, % (concentration not given with the values); 360,000 compounds, 0.084% hits; in the data active = activation above about 40%; inconclusive = between about 15% and that limit
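DiscoveRx PathHunter D2 beta-arrestin cells (2,100/well) attached overnight, then compound-stimulated 90 min at 37 C in HBSS/10 mM HEPES/0.1% Tween-20 buffer; beta-galactosidase complementation read by luminescence after 1 h at ambient temperature. Dopamine 57 uM final (EC100) as control.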
D2 PAM-1: potentiates the human D2 dopamine receptor allosterically. DiscoveRx D2 beta-arrestin cells, luminescence, 90 min; 100% = 57 uM dopamine signal. 360,000 compounds, 0.23% hits. P14416. potentiation, % (no concentration beside the values); in the data active = potentiation above about 50%; inconclusive = mostly about 30% to 49%
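D2 cells co-treated with compound plus 50 nM dopamine (EC20) for 90 min at 37 deg C to detect potentiation. Beta-arrestin recruitment was read as enzyme-fragment luminescence after 1 h at ambient temperature. Full response was set by 57 uM dopamine.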
D2 antagonist: antagonizes the human D2 dopamine receptor; P14416; 340,000 compounds, 2% hits; HEK293 TREx D2 cells, calcium flux, dopamine EC80; inhibition, % at 10 µM; in the data active = inhibition above about 30%; inactive = below that, where a call was filed; also: 0% is about no effect
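Measurement of antagonist activity uses fluorescent calcium dye in inducible HEK293 T-REx D2 cells: 10 s baseline, compound addition with 180 s read, EC80 dopamine addition with a further 180 s read.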
D2 PAM-2: D2 dopamine receptor (human) potentiation; P14416; HEK293 T-REx D2, calcium flux, EC20 dopamine potentiation; potentiation, % at 10 µM; 340,000 compounds, 0.34% hits;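 active = potentiation over 3 SD above the plate norm, cut at about 30% in these data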; also: 0% is about no effect
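Potentiation of an EC20 dopamine calcium response measured kinetically over 180 s, after a preceding 180 s compound-only read flagging agonists. Cells: inducible Hek293 Trex D2 line, 4000/well, cultured overnight at 30 C before dye loading.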
Starred values were filed as active, the others as inactive; ? = inconclusive; . = no result shown. The list is not random: actives were taken first. Their share in the collection is about 2.4%.

SMILES | D2 ag-1 | D2 ag-2 | D2 PAM-1 | D2 antagonist | D2 PAM-2
O=C(Nc1cccnc1)c1cccc(S(=O)(=O)N2CCCCC2)c1 | 1 | 1 | -1 | 53* | -3
c1ccc(CCCCNCC2COc3ccccc3O2)cc1 (configuration not stated) | 8 | -2 | -5 | 96* | -43
O=C(CSc1nc2[nH]c(=O)cc(O)c2s1)NCCc1ccccc1 | 0 | 2 | -14 | 0 | 17
O=C(NC1CCN(Cc2ccccc2)CC1)C(NS(=O)(=O)c1cccc2nsnc12)c1ccccc1 (configuration not stated) | -1 | 0 | -11 | 35* | -18
C#Cc1ccc(CN2CCC(Oc3ccc(C(=O)NCc4ccccn4)cc3)CC2)cc1 | 0 | -3 | -31 | 36* | -19
CC(O)CNCCCOc1ccc(Cl)cc1C(C)(C)C (configuration not stated) | 1 | 1 | -13 | -18 | -14
O=[N+]([O-])c1nn(-c2ccc3c(c2)OCCO3)n(O)c1=NCc1ccccc1Cl | 0 | 12 | 54* | 24 | -2
CCN1CCOC(=O)C1CC(=O)Nc1ccc(C)c(Cl)c1 (configuration not stated) | 0 | . | . | . | 3
O=C(Nc1ccnn1C1CCN(Cc2ccccc2)CC1)C1CCCC1 | 0 | -3 | -39 | 15 | -14
Cc1ccc(C)c(Cn2cc(CCC(=O)NC3CCCCC3)c3ccccc32)c1 | 0 | . | . | . | -3
O=C(c1ccc2c(c1)N(Cc1ccccc1F)C(=O)c1ccccc1S2=O)N1CCC(Cc2ccccc2)CC1 (configuration not stated) | 2 | . | . | . | 4
Fc1ccc2nc(-c3ccccc3)ccc2c1 | . | -3 | -7 | . | .
O=C(c1ccc(Cl)cc1)c1ccccc1C(=O)N1CCOCC1 | 0 | -1 | -2 | 0 | 8
Cc1ccccc1NCC(=O)N/N=C/c1c(C)c(C(=O)c2ccc(Cl)cc2)n2ccccc12 | 2 | -1 | -16 | 32* | -3
Cc1ccc(-n2nc3c(N4CCC(C(=O)NCc5ccc(C)o5)CC4)nnc(C)c3c2C)cc1 | 0 | 3 | -9 | 7 | 31*
O=C(Nc1ccc(S(=O)(=O)NC2=NCCCCC2)cc1)c1cccs1 | . | -3 | 1 | . | .
Cc1nc(Oc2ccccc2C)c2oc3ccccc3c2n1 | 0 | . | . | . | 10
COc1cccc(/C=C/C(=O)Nc2ccc3nc4n(c(=O)c3c2)CCCC4)c1OC | -1 | 1 | 2 | -2 | 35*
Cc1cc(C)cc(NC(=O)N2CCN(C)c3ncccc32)c1 | -1 | . | . | . | 13
CCOC(=O)CSc1nc(C)cc(Oc2ccc(=O)n(C)n2)n1 | 0 | 0 | -4 | 36* | -1
CC1CCC(NC(=O)CCNS(=O)(=O)c2ccccc2)CC1 (configuration not stated) | 1 | -2 | 2 | 12 | -8
FC(F)Sc1ccc(NC(=S)NCC2CCCCC2)cc1 | 8 | 2 | -21 | 32* | -14
CN1[C@@H](COCc2ccccc2)C=CS1(=O)=O | . | -1 | -5 | . | .
Cc1ccc2nc(Cl)cc(=O)n2c1 | . | -2 | -8 | . | .
CCc1cccc(NC(=O)CCc2nc3cccnc3n2-c2ccccc2)c1 | -1 | . | . | . | 7
SMILES | D2 ag-1 | D2 ag-2 | D2 PAM-1 | D2 antagonist | D2 PAM-2
COc1ccc(-c2nc3c(C#N)c[nH]n3c2NC2CCCC2)cc1 | . | . | . | . | 7
C=CCNC(=O)c1ccccc1NC(=O)COc1ccccc1 | 0 | -2 | -6 | 59* | -2
O=C(CSc1ncc2c(n1)-c1cc(Cl)ccc1N(Cc1ccccc1)S2(=O)=O)NCc1ccccc1 | . | . | . | . | -5
COC(=O)c1cc2c(ccn2-c2ccc(F)cc2)n1CC(C)C | 0 | -3 | -5 | 15 | 12
Cc1occc1-c1nnc(-c2cc([N+](=O)[O-])cc([N+](=O)[O-])c2)o1 | 0 | ? | 66* | 1 | 6
Cc1ccc(C(=O)N/N=C\C=C\c2ccccc2[N+](=O)[O-])cn1 | 2 | -3 | -4 | 47* | -31
N/C(Cc1ccc(Cl)cc1Cl)=N\OC(=O)c1ccccc1F | -1 | 15 | 61* | -4 | -2
CSc1ccccc1NC(=O)Nc1cccc(Cl)c1 | 1 | -1 | -11 | 36* | -20
COc1ccc(Cl)cc1S(=O)(=O)NCc1ccc2c(c1)CCN2C(=O)c1cccc(C)c1 | . | . | . | . | -6
CC(CCc1ccccc1)NC(=O)c1ccccc1C(=O)O (configuration not stated) | 30* | 1 | -7 | -5 | -9
CCC(Cn1nnc2ccccc2c1=O)NC(=O)Nc1ccccc1Cl (configuration not stated) | -1 | . | . | . | 15
COC(=O)c1ccc(NC(=O)CN2CCCN(Cc3ccc(Cl)cc3)S2(=O)=O)cc1 | 1 | . | . | . | 11
CCN(CC)CCNC(=S)Nc1ccc2nc3n(c(=O)c2c1)CCCCC3 | 1 | -3 | -4 | -13 | -5
CCOc1ccccc1-c1nc(CN2CCCN(C(=O)c3ccco3)CC2)c(C)o1 | -1 | -6 | -51 | 33* | -24
Cc1cc(O)c2c(c1)C(=O)[C@@]13Oc4c5c(c(O)c6c(O)cc(C)cc46)C(=O)C[C@H](O)[C@H]5[C@@H]1[C@@H](O)CC(=O)C3=C2O | . | 11 | 66* | . | .
Cn1cc(S(=O)(=O)N2CCCCCC2)cc1C(=O)Nc1ccccc1F | 0 | . | . | . | -4
CCN(CC)CCNC(=O)c1ccc(NC(=O)c2c(C)nn(-c3ccc(F)cc3)c2Cl)cc1 | 0 | -3 | -16 | 41* | -12
CSCCC(NC(=O)c1ccco1)C(=O)OC(C)C(=O)NC(=O)NC1CCCCC1 (configuration not stated) | 7 | -3 | -3 | 49* | .
CC(C)(C)C1CCC(C(=O)Nc2ccc(N3CCOCC3)cc2N2CCOCC2)CC1 (configuration not stated) | 0 | -4 | -5 | 31* | -14
COc1ccccc1N(C)S(=O)(=O)c1ccc(C(=O)NCCc2ccc(F)cc2)cc1 | -2 | 1 | -6 | -24 | -14
Cc1ccccc1Nc1c(-c2ccco2)nc2c(C)cccn12 | 0 | . | . | . | -1
C=CS(=O)(=O)N(Cc1ccccc1Br)[C@H](CO)CC(C)C | . | -2 | -10 | . | .
Cc1ccc(NC(=O)Cn2nnnc2-c2ccccc2N)cc1 | 0 | . | . | . | -1
Cc1[nH]c(=O)[nH]c(=O)c1S(=O)(=O)Nc1cccc(Cl)c1C | . | . | . | . | -2
Cc1ccc(C)c(N2CCN(CCCNC(=O)CCn3c(=O)c4cccn4c4cccnc43)CC2)c1 | 1 | -2 | -27 | -34 | -25
SMILES | D2 ag-1 | D2 ag-2 | D2 PAM-1 | D2 antagonist | D2 PAM-2
Cc1ccc(-n2ncc3c(SCC(=O)NNC(=O)c4ccco4)ncnc32)cc1 | 0 | 1 | -3 | -1 | 32*
CC(=O)Nc1sc(N/N=C/c2ccccc2F)nc1-c1ccc(C)cc1 | -2 | 41* | 15 | 5 | -2
COc1ccc(CC(=O)NC2CC(=O)N(c3ccc4c(c3)OCCO4)C2)cc1 (configuration not stated) | 0 | . | . | . | 0
CCc1[nH]nc2c1C(c1ccc(C)o1)C(C#N)=C(N)O2 (configuration not stated) | 0 | -2 | 11 | 64* | -8
O=C(NCc1ccccc1Cl)c1ccc2c(c1)N(Cc1ccccc1)CCS2 | -1 | . | . | . | -4
Cc1ccc(NC(=O)NCc2ccccn2)cc1 | -2 | 2 | -10 | 59* | 4
